What all share (parameters): species or system human, MV4-11 + K-562 + COLO205 + SK-N-BE2 + OVCAR-8
One test concerns NEK2. To be noted: read-out: apparent Kd; compound concentrations:100 nM and 1000 nM (sheet 'Samples'); n = 1.
The next test concerns PKMYT1. The settings on record: read-out: apparent Kd; compound concentrations:100 nM and 1000 nM (sheet 'Samples'); n = 1.
The next test concerns PRKACA. To be noted: read-out: apparent Kd; compound concentrations: 100 nM and 1000 nM (sheet 'Samples'), CATDS: 7.7130843989671599E-3; n = 1.
In a further test the test system is CAMK4. The settings on record: read-out: apparent Kd, n = 1.
In a further test the test system is CDK10. To be noted: read-out: apparent Kd, n = 1.
For the next test, the system named is CDK12. The settings on record: read-out: apparent Kd; compound concentrations:100 nM and 1000 nM (sheet 'Samples'); n = 1.
The test system of another test is CDK13. To be noted: read-out: apparent Kd, n = 1.
Another test deals with IRAK1. To be noted: read-out: apparent Kd, n = 1.
A further test has as its system SLC25A6;SLC25A4. The settings on record: read-out: apparent Kd, n = 1.
A further test relates to CSNK1G3. To be noted: read-out: apparent Kd; compound concentrations:100 nM and 1000 nM (sheet 'Samples'); n = 1.
For a further test, the system named is DHCR24. The settings on record: read-out: apparent Kd, n = 1.
For a further test, the system named is PKM. To be noted: read-out: apparent Kd, compound concentrations: 100 nM and 1000 nM (sheet 'Samples'), n = 1.
For the next test, the system named is DCK. The settings on record: read-out: apparent Kd, n = 1.
The subject of another test is PRKCI. The settings on record: read-out: apparent Kd, n = 1.
The test system of a further test is TUBB6. To be noted: read-out: apparent Kd, n = 1.
A further test has as its system ARAF. To be noted: read-out: apparent Kd, compound concentrations: 100 nM and 1000 nM (sheet 'Samples'), n = 1.
The test system of another test is PI4KA. To be noted: read-out: apparent Kd; compound concentrations:100 nM and 1000 nM (sheet 'Samples'); n = 1.
The next test relates to CAMK2D. The settings on record: read-out: apparent Kd, n = 1.
The subject of another test is EPHA7. To be noted: read-out: apparent Kd; compound concentrations:100 nM and 1000 nM (sheet 'Samples'); n = 1.
The next test concerns PSMC3. The settings on record: read-out: apparent Kd, n = 1.
Setting [1] is: compound concentrations:100 nM and 1000 nM (sheet 'Samples').

Where two headings read alike, the source gives them in different places.

With `CCN(CC)CCOc1ccc(Nc2ncc3cc(-c4c(Cl)cccc4Cl)c(=O)n(C)c3n2)cc1` [SB-601273], the potency estimated from few doses in the test with NEK2 was 1780 nM; in the test on PKMYT1, 1030 nM.

As for `O=C1N=C(NCc2cccs2)SC1Cc1ccc2ncccc2c1` (stereo not shown) [RO4629078-000], the potency estimated from few doses in the test with PRKACA was 1470 nM. Take `Fc1ccc(-c2c(-c3ccncc3)[nH]c3nccnc23)cc1` [RO1155697-000]: the potency estimated from few doses with CAMK4 (setting [1]) is 1550 nM. As to `N#Cc1cccc(Nc2nccc(-c3cnn4ncccc34)n2)c1` [GW778894X], the potency estimated from few doses with CDK10 (setting [1]) is 405 nM; in the test with CDK12, 541 nM; with CDK13 (setting [1]), 1160 nM; in the test on IRAK1 (setting [1]), 896 nM. As for `O=S(=O)(c1ccc(-c2ccnc3[nH]ccc23)cc1)N1CCCC1` [GSK846226A], in the test on SLC25A6;SLC25A4 (setting [1]), the potency estimated from few doses was 2020 nM.

For the molecule `CC(=O)c1c(-c2ccncc2)[nH]c(-c2ccncc2)c1C` [GW493036X], the potency estimated from few doses in the test with CSNK1G3 was 842 nM; in the test on DHCR24 (setting [1]) it was 1240 nM. In the case of `CNC(=O)c1ccccc1Nc1nc(Nc2cccc(CS(C)(=O)=O)c2)ncc1C.O=CO` [GSK1520489A], the potency estimated from few doses in the test with IRAK1 (compound concentrations: 100 nM and 1000 nM (sheet 'Samples'), CATDS: 1.0270392688251299E-2) is 1150 nM. For the molecule `CN1CCN(Cc2ccc(-c3ccc4c(Nc5ccc(Oc6ccccn6)cc5)ccnc4c3)o2)CC1` [GW567140X], the potency estimated from few doses in the test on CAMK4 (compound concentrations: 100 nM and 1000 nM (sheet 'Samples'), CATDS: 3.2094924147275203E-2) was 2000 nM; in the test on PKM (CATDS: 3.4326075880393901E-2) it was 1520 nM. As for `O=S(=O)(CCOCc1ccc(-c2ccc3ncnc(Nc4ccc(OCc5cccc(F)c5)c(Cl)c4)c3c2)o1)c1ccccc1` [GW615311X], the potency estimated from few doses with DCK (compound concentrations: 100 nM and 1000 nM (sheet 'Samples'), CATDS: 2.31641141582303E-2) is 2110 nM; in the test with PRKCI (compound concentrations: 100 nM and 1000 nM (sheet 'Samples'), CATDS: 2.29472037028754E-2) it was 2160 nM; with TUBB6 (compound concentrations: 100 nM and 1000 nM (sheet 'Samples'), CATDS: 2.6696132806602001E-2), 1500 nM. As to `CC(=O)N1CCN(c2ccc(Nc3nccc(-c4sc(C(C)C)nc4-c4cccc(NS(=O)(=O)c5ccccc5)c4)n3)cn2)CC1` [GSK1645872A], in the test on ARAF (CATDS: 2.3399978491415799E-2), the potency estimated from few doses was 1560 nM. Take `Nc1nc(N)c2nc(-c3ccccc3)[nH]c2n1` [SKF-12778]: the potency estimated from few doses in the test on CSNK1G3 was 1180 nM; in the test on DCK (setting [1]) it was 1720 nM; in the test with PI4KA it was 1400 nM; in the test on TUBB6 (setting [1]), 1770 nM. As for `CC(C)c1nc(-c2cccc(NS(=O)(=O)c3c(F)cccc3F)c2F)c(-c2ccnc(Nc3ccc(N4CCOCC4)nc3)n2)s1` [GSK2008607A], the potency estimated from few doses in the test on ARAF (CATDS: 1.81049419419274E-2) was 2030 nM.

Regarding `CN1CCN(Cc2ccc(NC(=O)Nc3ccc(N(C)c4ccnc(Nc5ccc(CS(C)(=O)=O)cc5)n4)cc3)cc2)CC1.Cl` [GW827654A], in the test with CDK10 (compound concentrations: 100 nM and 1000 nM (sheet 'Samples'), CATDS: 3.5844771224848297E-2), the potency estimated from few doses was 1570 nM. With `Cn1cc(C2=C(c3ccccc3[N+](=O)[O-])C(=O)NC2=O)c2ccccc21` [RO0317753-000], the potency estimated from few doses in the test with CAMK2D (compound concentrations: 100 nM and 1000 nM (sheet 'Samples'), CATDS: 9.7402766920506798E-2) was 597 nM. With `Cc1ccc(-n2nc(C(C)(C)C)cc2NC(=O)Nc2ccc(OCCN3CCOCC3)cc2)cc1` [BIRB0876BS], the potency estimated from few doses with EPHA7 was 1830 nM. As to `Fc1cccc(COc2ccc(Nc3ncncc3C#Cc3ccccc3)cc2Cl)c1` [GW651576X], in the test on PSMC3 (compound concentrations: 100 nM and 1000 nM (sheet 'Samples'), CATDS: 4.80880541633023E-2), the potency estimated from few doses was 1950 nM. On to `COc1cccc(C2=C(c3cn(C)c4c(C)cccc34)C(=O)NC2=O)c1` [RO3301012-000], for which the potency estimated from few doses with SLC25A6;SLC25A4 (compound concentrations: 100 nM and 1000 nM (sheet 'Samples'), CATDS: 9.9606855520270293E-2) was 1850 nM. On to `COc1ccc(Nc2nccc(N3CCC(NC(=O)Nc4cccc(OC)c4)C3)n2)cc1` (stereo not shown) [GSK1379742A], for which the potency estimated from few doses in the test on DHCR24 (compound concentrations: 100 nM and 1000 nM (sheet 'Samples'), CATDS: 0.157459675408709) was 1060 nM.

In the case of `Cl.Oc1ccc2ncnc(Nc3ccc(OCc4ccccc4)cc3)c2c1` [GI262866A], the potency estimated from few doses with CAMK2D (setting [1]) was 388 nM. As to `Cc1[nH]nc2c1N=C(c1ccccc1Cl)c1cc([N+](=O)[O-])ccc1N2` [RO0274406-000], the potency estimated from few doses in the test with PKM (CATDS: 7.8896221929170104E-2) was 922 nM. As for `COc1cc(F)c(F)c(F)c1C(=O)c1cnc(NC2CCN(S(C)(=O)=O)CC2)nc1N` [RO4600703-000], the potency estimated from few doses with CDK12 is 2300 nM. Turning to `CCCCCNC(=O)[C@@H]1CCCN2C(=O)CC[C@H](NC(=O)[C@H](Cc3ccc(OP(=O)(O)O)cc3)NC(C)=O)C(=O)N12` [RO0324694-000], in the test on PSMC3 (setting [1]), the potency estimated from few doses was 1910 nM. Consider `COc1ccc(-c2nn3ncccc3c2-c2ccnc(Nc3ccc4c(c3)OCCO4)n2)cc1` [GW827106X], for which, in the test with CDK13 (compound concentrations: 100 nM and 1000 nM (sheet 'Samples'), CATDS: 4.6663696277222499E-2), the potency estimated from few doses was 1770 nM. As to `COc1ccc(C2=C(Nc3cccc(O)c3)C(=O)NC2=O)cc1` [SB-390766], in the test on PI4KA, the potency estimated from few doses is 1330 nM. Turning to `NC(=O)c1cccnc1COc1cc(-c2ccc(N3CCOCC3)nc2)cc2ncccc12` [BI01125081], the potency estimated from few doses with EPHA7 is 1500 nM. As for `Nc1c(C(=O)c2ccccc2)cnn1-c1ccc(F)cc1` [RO1151246-000], the potency estimated from few doses in the test with PRKCI (setting [1]) is 2030 nM.

Values taken from paper PMC11062922 (Nature Chemical Biology, 2023).
